ALR inh: inhibitors of human sulfhydryl oxidase ALR | hit rate 3.8% among 290,000 | inhibition, % (test concentration not listed) | purified ALR, DTT oxidation, H2O2 HRP-luminol luminescence | AID 485317;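 active = mean replicate inhibition above about 79%, with every replicate also reaching it, limit read from the data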
MLLE-PAM2 inh: blocks PAM2 peptide binding to the PABP1 MLLE domain; hit rate 0.36% among 360,000; inhibition, % at 20 µM; P11940; GST-MLLE / FITC-PAM2 fluorescence polarization; AID 588489; in the data active = inhibition above about 35%, passing the limit was not always enough;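 note: plate controls were DMSO wells with GST-MLLE for no effect and wells lacking GST-MLLE protein for full effect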
Target sequence (P11940 whole entry, looked up, the tested form may be a part): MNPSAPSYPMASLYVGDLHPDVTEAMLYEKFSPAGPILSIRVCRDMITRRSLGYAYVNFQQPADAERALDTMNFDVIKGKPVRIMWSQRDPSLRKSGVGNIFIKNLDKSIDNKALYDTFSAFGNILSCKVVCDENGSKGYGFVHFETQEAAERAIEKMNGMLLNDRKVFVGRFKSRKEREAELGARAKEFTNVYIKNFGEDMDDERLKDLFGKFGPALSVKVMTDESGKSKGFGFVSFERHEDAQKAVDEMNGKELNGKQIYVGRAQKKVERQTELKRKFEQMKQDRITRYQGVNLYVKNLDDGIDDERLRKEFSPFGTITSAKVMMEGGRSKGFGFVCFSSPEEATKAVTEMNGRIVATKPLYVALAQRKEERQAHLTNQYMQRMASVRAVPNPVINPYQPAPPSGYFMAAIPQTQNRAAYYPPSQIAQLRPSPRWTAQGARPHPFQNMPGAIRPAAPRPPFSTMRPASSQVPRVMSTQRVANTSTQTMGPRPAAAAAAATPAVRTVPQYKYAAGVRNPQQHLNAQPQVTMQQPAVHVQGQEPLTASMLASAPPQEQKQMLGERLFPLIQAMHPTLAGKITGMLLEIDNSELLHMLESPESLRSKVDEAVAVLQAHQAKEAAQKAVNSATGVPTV
SUMO HTRF inh: SUMOylation inhibition; P63279; HTRF SUMOylation assay, SAE1/SAE2 + UBC9, in vitro; inhibition, % at 35 µM; hit rate 0.36% among 290,000; AID 2006; in the data active = inhibition above about 50%, passing the limit was not always enough
PABP polyA inh: PABP-poly(A) binding inhibition. inhibition, % at 35 µM. P11940. hit rate 1% among 290,000. PABP-poly(A) RNA binding, fluorescence polarization;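 note: calls also rest on retests at 20 µM and on dose response follow-up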
Efflux pump mplx: blocks antifungal efflux pumps in multiplex yeast assay; AID 485275; inhibition, % at 10 µM; S. cerevisiae Candida pump triplex, Nile Red efflux; hit rate 0.44% among 330,000;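 active = plate passing quality check with inhibition over a set limit, or well fluorescence over plate mean plus 4 SD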;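 note: Nile Red retained in pooled yeast measured as flow cytometry median fluorescence; 0% = buffer negative control and 100% = Enniatin B positive control; higher means more Nile Red kept so more efflux inhibition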
eIF4H inh: inhibitors of RNA binding by human eIF4H; inhibition, % at 35 µM; AID 2012; hit rate 0.94% among 290,000; eIF4H fluorescence polarization binding assay; Q15056;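 note: calls also rest on retests at 20 µM and on dose response follow-up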
Yeast cmpd fluor: counter-screen for efflux pump inhibitors: compound fluorescence; shares compounds with Efflux pump mplx; S. cerevisiae AD/pABC3, flow cytometry; fluorescence ratio to DMSO, % at 10 µM; hit rate 4% among 1,700; AID 588517;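 active = fluorescence ratio to DMSO above its plate's cutoff, the plate mean ratio plus 5 SD, cut at about 210% in these data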;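 note: unstained yeast with no Nile Red so the signal is compound autofluorescence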
Mdr1 pump inh: inhibitors of Candida albicans Mdr1 efflux pump; hit rate 1% among 1,700; shares compounds with Efflux pump mplx; inhibition, % at 10 µM; S. cerevisiae AD/CaMDR1, Nile Red efflux, flow cytometry; AID 588518; in the data active = inhibition above about 26%;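 note: 0% = DMSO vehicle and 100% = reference inhibitor; higher means more Nile Red retained so more efflux inhibition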
Cdr2 pump inh: Candida Cdr2 efflux pump inhibition | shares compounds with Efflux pump mplx | S. cerevisiae AD/CaCDR2, Nile Red retention, flow cytometry | Nile Red retention ratio vs DMSO, % at 10 µM | hit rate 4% among 1,700; in the data active = Nile Red retention ratio vs DMSO above about 190%;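 note: higher ratio means more blocking of Cdr2 efflux of the dye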
CaCdr1 efflux inh: inhibitors of Candida albicans Cdr1 efflux pump; hit rate 1% among 1,700; AID 588522; S. cerevisiae AD/CaCDR1, Nile Red efflux, flow cytometry; inhibition, % at 10 µM; shares compounds with Efflux pump mplx;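 active = inhibition above the screen-wide mean plus twice its standard deviation, cut at about 32% in these data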
Starred values were filed as active, the others as inactive; / = not tested or not shown. The list is not random: actives were taken first. Their share in the collection is about 4.7%. Unless noted, the rule behind the calls is not given here.

SMILES	ALR inh	MLLE-PAM2 inh	SUMO HTRF inh	PABP polyA inh	Efflux pump mplx	eIF4H inh	Yeast cmpd fluor	Mdr1 pump inh	Cdr2 pump inh	CaCdr1 efflux inh
COC(=O)c1nn(-c2ccccc2)c(=O)cc1Sc1ccc(Cl)cc1	-2.2	-2.3	6.0	-6.0	0.6*	-12.6	107.9	0.3	108.1	0.0
O=C(O)CCc1nnc(SCC(=O)Nc2ccc(Br)cc2)[nH]c1=O	26.6	-0.2	0.5	-7.7	0.3	1.3	/	/	/	/
CCOC(=O)CC(=O)c1cc(OC)c(OC)c(OC)c1	43.6	3.7	2.8	17.5	0.8*	5.3	117.5	0.3	106.0	0.1
c1ccc(Cc2nnc3n2CCCCC3)cc1	-1.5	3.3	17.2	-3.0	0.0	-9.3	/	/	/	/
Cc1nc(S(=O)(=O)Cc2ccc(Cl)cc2)nc2c1CCC2	13.2	-2.6	7.1	0.9	1.9*	-9.5	104.7	0.0	99.6	0.0
O=S(=O)(c1cccc2nonc12)N1CCN(c2ccccc2F)CC1	1.6	6.5	15.3	-12.1	1.1*	4.5	97.6	-0.2	100.7	-0.1
COc1ccc(-c2nc3ccccc3c(=O)n2CCOc2ccccc2C)cc1	0.1	-0.8	-5.2	0.7	0.8*	5.3	104.5	0.1	110.3	-0.1
COc1ccc(Cl)cc1C1=NOC2(CCC2)C(=O)N1Cc1ccc(NC(C)=O)cc1	/	2.8	/	/	/	/	/	/	/	/
O=C(CSc1nc(=O)n2cc(Cl)ccc2n1)Nc1ccc2c(c1)OCO2	67.6	-33.4	/	/	0.0	/	/	/	/	/
CC1=C(C)C(c2ccccc2)NC(=S)N1 (stereo not given)	3.2	-1.5	-7.7	-2.8	5.5*	9.5	103.4	-0.1	104.2	0.1
CCSc1cc(N2CCOCC2)nc(-c2ccccc2)n1	-3.9	-5.3	-14.7	1.9	0.0	1.1	103.4	-0.1	97.2	0.1
Cc1cc(Cl)ccc1NC(=S)NCCC(c1ccccc1)c1ccccc1	0.3	11.2	-10.3	-4.3	0.2	-10.3	/	/	/	/
O=C(Cc1cccc(C(F)(F)F)c1)OCN1C(=O)c2ccccc2C1=O	/	-0.4	-12.9	8.8	1.3*	1.5	101.4	-0.3	103.9	-0.1
O=S(=O)(Cc1ccc(Cl)cc1)Oc1ccc(Cl)cc1	/	-15.0	/	/	/	/	/	/	/	/
Cc1ccc(CC2SC(N)=NC2=O)cc1 (stereo not given)	/	2.1	-5.7	3.9	0.0	4.5	/	/	/	/
Cc1ccc(S(=O)(=O)Nc2cc(-c3ccccc3)nn2C)cc1	-6.9	0.6	10.8	-7.5	0.5*	-5.0	96.6	-0.2	97.7	0.0
CCCc1nc2c(C)cc(Br)cn2c1Cc1ccc(C)cc1	/	-0.5	/	/	/	/	/	/	/	/
C=CCn1c(SCc2ccc(C(=O)OC)cc2)nnc1-c1sc(N)nc1C	-2.7	9.1	4.9	7.8	15.2*	-2.6	105.8	-0.3	100.7	-0.1
Cc1ccc(C(C)C)cc1OCC(=O)Nc1nnc(C2CC2)s1	-2.9	-1.1	/	/	0.0	/	101.1	-0.2	106.3	0.2
O=C(Nc1cccc2ccccc12)c1cn(-c2ccccc2)nc1-c1cccs1	14.6	10.3	-37.1	-10.1	9.0*	0.1	104.5	0.1	102.9	0.1
CN(C)CCN(C(=O)c1ccccc1Cl)c1nc2c(Cl)cccc2s1	-9.2	3.9	-1.4	18.1	-0.2	0.1	/	/	/	/
O=C(COC(=O)c1cc(Cl)ccc1Cl)NCCN1C(=O)CSC1=O	-2.8	4.7	10.0	-9.6	32.0*	10.3	94.8	-0.2	100.7	-0.1
CCc1nc(CN(C)C(=O)C2CCC(=O)N(CCc3cccc(F)c3)C2)no1 (stereo not given)	-1.4	-7.6	-0.8	-0.2	1.2	-4.5	/	/	/	/
NC1=NC[C@@H](Cc2ccc(O)cc2)N1CCc1cccc2ccccc12	36.9	-9.3	-3.4	-8.2	-0.1	-4.2	93.7	-0.3	90.9	-0.3
CCc1noc(C)c1C(=O)NNC(=O)c1ccc(N(CC)CC)cc1	5.6	-13.1	/	/	-0.2	/	/	/	/	/
SMILES	ALR inh	MLLE-PAM2 inh	SUMO HTRF inh	PABP polyA inh	Efflux pump mplx	eIF4H inh	Yeast cmpd fluor	Mdr1 pump inh	Cdr2 pump inh	CaCdr1 efflux inh
CCOc1ccccc1Nc1ccc(C(=O)O)cc1N	10.0	4.7	-1.9	15.9	0.0	10.9	/	/	/	/
COC(=O)c1ccc(C2/C(=C(\O)c3cccc(OC)c3)C(=O)C(=O)N2CCCN2CCOCC2)cc1 (stereo not given)	-1.8	-2.6	-11.9	-5.7	9.7*	-1.8	115.7	-0.2	96.0	0.1
CSc1nnnn1-c1ccc(C)c(Cl)c1	-4.0	-4.8	2.2	-11.6	14.2*	-3.9	100.0	-0.1	108.3	0.0
O=C(COc1ccc(-c2ccccc2)cc1)NNC(=O)Nc1ccc(F)cc1F	-3.2	9.2	16.0	3.8	3.0*	2.8	109.0	0.0	110.2	0.0
CC(=O)Nc1ccc(OCC(O)Cn2cnc3ccccc32)cc1 (stereo not given)	-9.1	1.5	-3.5	-8.6	0.2	-3.0	/	/	/	/
COc1cccc(CN(C)S(=O)(=O)c2ccccc2Br)c1	/	2.3	/	/	-0.2	/	/	/	/	/
O=C(CCSc1ccccc1)Nc1ccccc1C(=O)N1CCCC1	-0.1	0.1	4.6	3.3	9.6*	4.4	100.0	-0.1	102.2	0.0
O=C(Oc1c(-c2ccccc2)c(=O)n2c3c(cccc13)CC2)c1ccc(F)cc1	-4.1	-5.5	4.8	-0.7	0.6*	-2.7	98.6	-0.2	97.2	0.1
CC1CCCCC1NC(=O)COC(=O)COc1ccccc1F (stereo not given)	/	-1.5	/	/	-0.1	/	/	/	/	/
COCCN(C(=S)Nc1ccc(C)cc1C)C(C)c1ccco1 (stereo not given)	/	-52.5	-17.0	-0.7	0.0	-2.4	/	/	/	/
CC(C)(CNC(=O)/C=C/c1ccc(F)cc1)CNC(=O)/C=C/c1ccc(F)cc1	-2.4	3.1	-13.6	22.0	12.6*	2.9	105.8	-0.3	102.9	-0.1
O=C(CSc1nc2[nH]c(=O)cc(O)c2s1)Nc1nncs1	/	-5.5	/	/	/	/	/	/	/	/
Cc1cc(NS(=O)(=O)c2ccc(NC(=O)CCN3C(=O)c4ccccc4C3=O)cc2)no1	-2.9	-8.7	-11.6	9.3	0.9*	-2.1	98.6	-0.3	99.3	0.1
COc1ccc(CCN(C)C(=O)C2CCN(C(=O)Nc3ccccc3)CC2)cc1OC	-0.6	7.7	/	/	-0.1	/	/	/	/	/
